Sampled rows, rich in hits. Any-hit rate of the full collection: about 2.3%.
LASV entry inh: inhibitors of Lassa virus binding or cell entry. Lassa virus pseudotype entry inhibition, cell reporter. Potency, µM (series often up to 37.9 µM), hits mostly inhibitors. 300,000 compounds, 1.2% hits; calls by dose curve; tested in HEK293 cells; also: nearly all actives have a fitted effect of over 50% in size
AmpC no deterg: AmpC beta-lactamase inhibition without detergent | AmpC nitrocefin hydrolysis, absorbance 480 nm, 0.0001% Triton | 330,000 compounds, 0.52% hits | P00811 | Potency, µM (series often up to 57.1 µM), actives largely listed as inhibitors | AID 485341; also: nearly all actives have a fitted effect of over 20% in size
Target sequence (P00811 whole entry, looked up): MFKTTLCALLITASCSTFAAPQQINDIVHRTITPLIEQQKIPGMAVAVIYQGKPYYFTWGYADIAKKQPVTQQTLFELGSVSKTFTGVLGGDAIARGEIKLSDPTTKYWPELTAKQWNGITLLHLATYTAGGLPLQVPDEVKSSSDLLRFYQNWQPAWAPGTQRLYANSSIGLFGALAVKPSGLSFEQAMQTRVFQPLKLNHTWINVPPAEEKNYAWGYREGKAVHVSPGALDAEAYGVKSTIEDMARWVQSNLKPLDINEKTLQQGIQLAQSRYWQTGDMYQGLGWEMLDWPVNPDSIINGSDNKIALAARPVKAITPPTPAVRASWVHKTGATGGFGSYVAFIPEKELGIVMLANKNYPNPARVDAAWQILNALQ
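AmpC (5.3 nM in the dispensed reagent) in 20 mM phosphate pH 7.0 with 0.01% (detergent screen) or 0.0001% Triton X-100 was preincubated with compounds for 15 min at room temperature. Nitrocefin was then added from an 800 uM solution, and hydrolysis was followed at 480 nm.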
AMA1 RON2 block: disrupts binding of P. falciparum AMA1 to RON2 | AlphaScreen AMA1-biotinylated RON2 peptide binding | Potency, µM (highest dose often 58.2 µM), hits mostly inhibitors | 360,000 compounds, 0.2% hits; also: nearly all actives have a fitted effect of over 45% in size
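AMA1 (3D7) with his tag at 25 nM final met compounds first, then biotinylated RON2 peptide at 25 nM; detection used donor plus acceptor beads, 10 µg/mL apiece, read by AlphaScreen after 30 min at room temperature.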
AmpC detergent: AmpC beta-lactamase inhibition with detergent present | P00811 | AmpC hydrolysis of nitrocefin, absorbance 480 nm, 0.01% Triton | Potency, µM (top dose mostly 114 µM), actives largely listed as inhibitors | 370,000 compounds, 0.041% hits | AID 485294; also: nearly all actives have a fitted effect of over 25% in size
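20 mM phosphate pH 7.0 + 0.01% (detergent screen) or 0.0001% Triton X-100; 5.3 nM AmpC reagent; cpd preinc 15 min RT; nitrocefin (800 uM stock) to start; A480 q20 s × 4 min; Activity was normalised to no-enzyme and no-compound control wells.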
MARV entry inh: Marburg virus entry inhibition; Marburg virus pseudotyped entry inhibition, cell reporter; Potency, µM (doses to about 37.8 µM), hits mostly inhibitors; 300,000 compounds, 1.8% hits; calls by dose curve; tested in HEK293 cells
Hits are given with their value; i = inactive; ? = inconclusive; nt = no result shown; [ ] = remark or other dose. Unless noted, calls follow the shape of the dose curve; as a rule, active = well fitted curve in the direction sought with a large enough effect; inconclusive = small, poorly fitted or top-dose-only effect, or another doubt; inactive = no such curve, though single readings can be large; an effect the other way counts as inactive or inconclusive.

SMILES	LASV entry inh	AmpC no deterg	AMA1 RON2 block	AmpC detergent	MARV entry inh
O=C(NCCS(=O)(=O)N1CCN(c2cccc(Cl)c2)CC1)C(c1ccccc1)c1ccccc1	?	nt	nt	i	nt
O=C(c1cc(-c2ccncc2)nc2ccccc12)N1CCN(c2ccccc2O)CC1	nt	i	i	i	nt
CC(C)(C)c1ccc(-c2cc(C(=O)NNC(=O)Nc3ccccc3)c3ccccc3n2)cc1	5.62µM	i	i	i	?
CC1CC(CCN)(c2ccccc2)C(C)CN1C (stereo not given)	i	i	i	i	3.98µM
COC(=O)C(C(C)=O)[C@@H](NC(=O)NCc1ccccc1)c1ccccc1 (stereo not given in full)	nt	nt	nt	nt	i
COc1cccc(Nc2ncnc3nc[nH]c23)c1	nt	3.2µM	i	?	nt
CCC(Oc1nc2ccccc2nc1-c1ccccc1NC(C)=O)C(=O)c1ccccc1 (stereo not given)	18.3µM	i	i	i	i
O=C(Nc1ccccc1N1CCCCC1)c1ccc(-c2cccc(Cl)c2)o1	i	i	i	i	?
Clc1ccccc1N1CCN(Cc2c[nH]c3ccccc23)CC1	i	nt	i	nt	?
N=c1c(C(=O)NCC2CCCO2)cc2c(=O)n3ccccc3nc2n1Cc1ccccc1Cl (stereo not given)	?	i	i	i	11µM
CCCC(=O)NC1CC(=O)N(c2ccc3c(c2)OCCO3)C1 (stereo not given)	i	nt	nt	i	nt
COc1ccc(N(CC(=O)N2CCc3ccccc3C2)S(=O)(=O)c2ccccc2)cc1	i	i	i	i	?
COc1ccc(-c2noc(CSc3nnc(-c4ccc(Cl)cc4)n3C)n2)cc1OC	i	nt	nt	i	i
COc1ccc([C@H]2C[C@H](c3ccccc3)Nc3nc(N)nn32)cc1	nt	nt	nt	nt	i
Cc1ccc(S(=O)(=O)N2CCN(C(C(=O)Nc3ccc(F)cc3)c3ccccc3)CC2)cc1 (stereo not given)	6.31µM	i	i[11.6 µM]	i	?
COc1ccc(CC2(C)OC(c3ccc(C)c([N+](=O)[O-])c3)=NN2C(C)=O)cc1 (stereo not given)	0.79µM	i	?	i	?
O=C1CSC(c2cn(-c3ccccc3)nc2-c2cc3ccccc3oc2=O)N1Cc1ccccc1 (stereo not given)	11.2µM	i	i	i	?
Cc1nc(C(=O)NNC(=O)c2c(-c3c(Cl)cccc3Cl)noc2C)cs1	?	i	i	i	1.6µM
CCN(CC)c1ccc(/C=N/Nc2nc(C)cc(=O)[nH]2)c(O)c1	0.82µM	i	i	?	0.517µM
CCOc1ccc(CNC(=O)Cn2cc3c(n2)-c2c(oc(C(=O)N4CCOCC4)c2C)CC3)cc1	i	nt	nt	i	nt
CN(C)S(=O)(=O)c1ccc(-c2csc(N/N=C/c3ccco3)n2)cc1	8.91µM	i	i	i	?
CN(CC/C=C1/c2ccccc2CSc2ccccc21)CCCO	?	i	i	i	?
CCCCn1c(SCC(=O)Nc2cc(C)on2)nc2ccccc2c1=O	i	i	i	i	i
CC1C=CC(C(C2C(=O)CC(C)(C)CC2=O)C2C(=O)CC(C)(C)CC2=O)S1 (stereo not given)	nt	nt	nt	nt	i
CC1(c2ccc3ccccc3c2)NC(=O)N(CC(=O)N2CCN(Cc3ccc(C#N)cc3)CC2)C1=O (stereo not given)	?	i	i	i	0.562µM
SMILES	LASV entry inh	AmpC no deterg	AMA1 RON2 block	AmpC detergent	MARV entry inh
C=CCn1c(O)c(C(CC)=NCc2cc(OC)cc(OC)c2)c(=O)[nH]c1=O	5.8µM	?	i	i	?
CC(C)C1=Nc2nc(N)nn2C(=O)C1	nt	nt	nt	nt	i
Cc1ccc(-n2c(-c3ccccc3)c[n+]3c2CCC3)cc1	?	i	i	i	?
Cc1ccc(NC2=C(NC(=O)c3ccccc3)C(=O)c3ccccc3C2=O)cc1Cl	?	20µM	?	i	?
O=c1oc(Cl)c(Cl)c2c1CCCC2	nt	nt	nt	nt	i
Cn1cc(Cl)c(C(=O)Nc2nc3ccccc3s2)n1	?	i	i	i	8.2µM
CCOC(=O)c1sc(NC(=O)C(C)(C)C)cc1C	nt	10µM	i	?	nt
CCCOc1ccc2cc(-c3ccccn3)c(=O)oc2c1	2.8µM	i	i	i	1.8µM
CCOc1cc(CNCCO)cc(Br)c1OCc1ccc(Cl)cc1	?	i	i	i	?
COc1ccc(C(=O)NC(=S)Nc2ccc(N3CCCC3)cc2)cc1	?	i	i	?	i
CC[C@@H]1CCCCN1c1nc(-c2ccncc2)nc2ccccc12	nt	nt	nt	nt	9.2µM
Cc1cccc(NC(=O)c2ccc3snnc3c2)c1C	i	nt	nt	i	i
Cn1c(=O)c2sccc2n2c(CCCC(=O)Nc3ccc(Oc4ccc(Cl)cc4)cc3)nnc12	i	nt	nt	i	nt
O=C(c1ccc(S(=O)(=O)N2CCCC2)cc1)N1CCCCC1	i	i	i	i	i
CN(C)c1ccc(/C=N/NC(=O)COc2ccccc2)cc1	?	i	i	i	i
CCOC(=O)c1c(Nc2ccc(OC)cc2)nnc(-c2ccccc2)c1-c1ccccc1	?	nt	nt	i	i
O=C(Nc1ccc(Br)cc1)c1ccc(F)c(S(=O)(=O)NCc2cccs2)c1	4µM	i	i[11.6 µM]	i	?
Cc1ccc(C(=O)NC2CCCCC2)cc1-c1ccc(C(=O)NCC2CC2)cc1	1.41µM	nt	nt	nt	nt
Cn1cc(Cl)c(C(=O)Nc2cccc(Cl)c2Cl)n1	i	7.1µM	i	i	i
C=C1c2cccc(O)c2C(=O)C2C(=O)[C@]3(O)C(=O)C(C(N)=O)C(=O)[C@@H](N(C)C)[C@@H]3[C@@H](O)[C@H]12 (stereo not given in full)	nt	8.9µM	0.89µM	nt	nt
Cn1c(=O)n(CCc2ccccc2)c(=O)c2c1nc1n2CCN1c1ccc(Cl)cc1	i	nt	nt	i	nt
Cc1ccc(-n2c(=O)c3c4c(sc3n(CC(=O)c3ccc(Cl)cc3)c2=O)CCC4)cc1C	i	nt	nt	?	i
c1ccc(-c2csc3ncnc(NCC4COc5ccccc5O4)c23)cc1 (stereo not given)	?	i	i	i	2.24µM
CC(C)COC(=O)N(C)c1ccc(C(O)(C(F)(F)F)C(F)(F)F)cc1	3.5µM	i	i	i	i
Brc1ccc(-c2nc(-c3ccccn3)no2)o1	8.91µM	i	i	i	7.94µM
C[C@H](NC(=O)N1CCc2nc(-c3ccccc3)c3c(c2C1)CO[C@@H](C)C3)c1ccccc1	nt	nt	nt	nt	i
CCc1ccc2c(CN3CCC(C(=O)OC)CC3)cc(=O)oc2c1	i	i	i	?	i
COc1ccccc1N1CCN(CCCCNC(=O)c2ccc3ccccc3c2)CC1	nt	i	i	i	8.91µM
CC1CCN(C2=C(NS(=O)(=O)c3ccc(Br)cc3)C(=O)c3ccccc3C2=O)CC1	nt	i	13µM	i	nt
CCN(CC)CCCN(C(=O)c1cccc(C)c1)c1nc(-c2ccc(OC)cc2)cs1	nt	i	i	?	nt

Compound activity: PubChem, National Center for Advancing Translational Sciences (NCATS)
